Screening results as filed in PubChem BioAssay.
CYP2C9 inh = blocks human cytochrome P450 2C9; P11712; CYP2C9 Supersomes, luciferin-H conversion, luminescence; inhibition, % at 5 µM; actives 20% (n = 96,000); AID 777;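 active means blocking of liver enzyme CYP2C9 beyond about 50% at 5 µM, limit read from the data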
CYP2C9 activ = CYP2C9 (human) activation. P11712. recombinant CYP2C9, luciferin-H conversion, luminescence; stronger effect = higher value; factor 1 = untreated enzyme, 0 = blocked. activation factor at 5 µM. actives 1.4% (n = 96,000). AID 1024;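 active means activation factor of 2 or more for CYP2C9 at a 5 µM dose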;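 further: 0 = sulfaphenazole-blocked wells and 1 = vehicle-only wells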
Cav32 inh = blocks human Cav3.2 T-type calcium channel. O95180. Cav3.2-expressing cells, Fluo-4 calcium fluorescence FDSS; stronger effect = lower value. B-score at 10 µM. actives 4% (n = 100,000);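 active means single-dose well whose peak fluorescence ratio is a statistical outlier from its plate by either plate-standardised score or position-corrected B-score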
Pyk2 oligo antag = blocks oligomerization of human Pyk2 in cells; Q14289; Q293 cells, Pyk2 FERM NanoBiT luminescence; stronger effect = lower value; z-score (the deposit names both 25 µM and 10 µM); actives 0.83% (n = 99,000); AID 1347419;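 active means Z-score of -3 or lower, scaled per plate to the spread of control and sample wells; inactive means z-score above -3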;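 further: negative z-score means lost luminescence so less FERM oligomerization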
CYP2C19 act = increases human CYP2C19 enzyme activity; P33261; 96,000 tested, under 10 active; recombinant CYP2C19, luciferin-H EGE luminescence; stronger effect = higher value; 0 = fully inhibited enzyme, 1 = untreated enzyme; activation factor at 5 µM; AID 1025;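 active means activation factor of at least 2 at 5 µM in the primary screen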;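 further: 0 = wells with 2.5 mM tranylcypromine and 1 = vehicle-only wells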
CYP2C19 inh = blocks human cytochrome P450 2C19. CYP2C19 Supersomes, luciferin-H EGE luminescence, 30 min. inhibition, % at 5 µM. AID 778. actives 21% (n = 96,000). P33261;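 active means CYP2C19 inhibition above a set limit at 5 µM in the primary screen, cut at about 50% in these data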;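 further: plate controls were negative control wells for no effect and 2.5 mM tranylcypromine positive control for full effect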
Starred values were filed as active, the others as inactive; . = no result given. The list is not random: actives were taken first. Their share in the collection is about 27%.

SMILES | CYP2C9 inh | CYP2C9 activ | Cav32 inh | Pyk2 oligo antag | CYP2C19 act | CYP2C19 inh
CCCCOC(=O)Nc1nc(C)c(C(=O)OCC)s1 | 29 | 0.7 | -1.1 | -0.42 | 0.6 | 40
COc1nc(-c2ccccc2)ccc1-c1noc(-c2ccccc2F)n1 | 14 | 0.9 | -0.95 | 0.6 | 1.1 | -10
Cc1nnsc1NC(=O)OCc1ccc(Cl)cc1Cl | 44 | 0.6 | -0.56 | -1.5 | 0.3 | 71*
O=C(Nc1ccn(Cc2c(F)c(F)cc(F)c2F)n1)c1ccc(COc2ccc(Cl)cc2Cl)o1 | 99* | 0 | -1.3 | 0.51 | 0.1 | 92*
CCN(c1ccccc1)S(=O)(=O)c1ccc(NC(=S)NC(=O)c2ccc(Br)o2)cc1 | 67* | 0.3 | -2.8 | -0.89 | 0.8 | 23
CCCNC(=O)c1cnc(Sc2ncc(C(F)(F)F)cc2Cl)n1C | 71* | 0.3 | 0.61 | 1.4 | 0.8 | 24
CCNc1nc(NC(C)C)nc(N(C#N)CCOc2ccc(Cl)cc2Cl)n1 | 12 | 0.9 | -9.4* | -2.5 | 0.2 | 77*
Cc1ccc(C(=O)NNC(=O)CSc2nnc(-c3ccncc3)n2C)cc1 | 13 | 0.9 | -0.79 | 1.1 | 1 | -2
Nc1[nH]n2c(=O)c3c(nc2c1N=Nc1ccc(Cl)cc1)CCCC3 | 41 | 0.6 | -8.7* | -0.4 | 1 | 3
Cc1occc1-c1nnc(SCc2nc3ccccc3c(=O)n2CC#N)n1C | -8 | 1.1 | 0.023 | 1.6 | 1.1 | -7
O=C(c1ccccc1)C1CCc2occc2C1=O (stereo unspecified) | 6 | 0.9 | 0.29 | 0.27 | 0.8 | 24
C/C=C(\C)CN1CCN(c2ccccc2F)CC1 | 23 | 0.8 | 1.1 | -0.37 | 0.3 | 73*
CCCCNC(=S)NNC(=O)c1ccoc1C | 3 | 1 | 0.15 | 0.58 | 0.6 | 35
Cc1ccc(CN(Cc2cccnc2)C(=O)CN2C(=O)COc3ccccc32)o1 | 67* | 0.3 | 0.83 | -0.39 | 0 | 95*
CCOC(=O)C1CCN(c2nc3cc(OC)ccc3cc2C#N)CC1 | 96* | 0 | -0.88 | -0.17 | 0 | 96*
COc1ccc(NC(=O)C2CSC3c4ccccc4C(=O)N23)cc1 (stereo unspecified) | 60* | 0.4 | 0.15 | 0.4 | 0.3 | 70*
Cc1ccc(S(=O)(=O)Nc2cccc(-c3cn4ccsc4n3)c2)cc1 | 99* | 0 | -1.5 | -0.77 | 0 | 100*
CCN(CCCNC(=O)C1CCCN(S(=O)(=O)CC)C1)c1cccc(C)c1 (stereo unspecified) | -23 | 1.2 | 1.8 | 1.8 | 1 | 2
CCN(CC)C(=O)Cn1nc(-c2ccccc2O)nc1SCC(=O)Nc1ccc(OC)cc1 | 69* | 0.3 | -3.5 | -0.6 | 0.5 | 50
Cc1ccc(C2NC(=O)Cc3ccccc32)cc1 (stereo unspecified) | 2 | 1 | -0.97 | 0.05 | 0.3 | 65*
CCOc1ccc2[nH]c(=O)c(CN(Cc3nnnn3Cc3ccco3)C3CCCCC3)cc2c1 | 25 | 0.8 | -0.048 | 0.48 | 0.3 | 70*
CCOc1ccc(C(=O)/C=C/c2ccc(SC)cc2)cc1 | 28 | 0.7 | -0.4 | -0.28 | 0.4 | 62*
Cc1cccc(-c2c3c(=O)n(C)c(=O)n(C)c3cn2C2CCCCC2)c1 | 22 | 0.8 | 0.64 | -1.9 | 0.7 | 35
CCCC(=O)NC(C)c1nc2ccccc2n1C(C)C (stereo unspecified) | 6 | 0.9 | 0.039 | . | 0.9 | 9
COCCN1C(=O)N[C@@H](c2cccc(F)c2)C(C(C)=O)=C1C | . | . | 0.53 | . | . | .
SMILES | CYP2C9 inh | CYP2C9 activ | Cav32 inh | Pyk2 oligo antag | CYP2C19 act | CYP2C19 inh
Cc1noc(C)c1COC(=O)COc1cccc2c1OC(C)(C)C2 | 68* | 0.3 | 0.04 | -0.16 | 0.2 | 77*
O=C(C1CC1)N1CCc2cc(Br)cc(S(=O)(=O)N3CCN(c4ccccn4)CC3)c21 | 95* | 0.1 | -3.2 | 0.23 | 0.3 | 72*
COc1ccc(CC(=O)Nc2ccc(S(=O)(=O)NC(C)C)cc2)cc1 | 60* | 0.4 | 0.1 | 1.1 | 0.4 | 62*
c1cnc2c(SCc3ccc(-c4nnco4)cc3)cccc2c1 | 62* | 0.4 | -0.42 | 0.21 | 0.1 | 86*
COc1ccccc1N1CCN(S(=O)(=O)c2cccs2)CC1 | 83* | 0.2 | 0.01 | 0.19 | 0.7 | 28
COc1ccc(-c2noc3c2-c2nc(-c4ccc(Br)cc4)sc2CC3)cc1 | . | . | 0.98 | . | . | .
NC(=O)CC(NC(=O)c1cccc(Br)c1)c1ccc(NCCN2CCOCC2)c([N+](=O)[O-])c1 (stereo unspecified) | . | . | 0.61 | . | . | .
COc1cccc(/C=N/NC(=O)Cn2ccnc2C)c1 | . | . | . | 0 | . | .
Cc1ccc(C(=O)NC(=S)Nc2ccc(S(=O)(=O)N(C)c3ccccc3)cc2)cc1 | 5 | 0.9 | -2.3 | 1.4 | 1 | 5
COc1ccc(CC(=O)Nc2cccc(-c3nnc(-c4cccc(C)c4)o3)c2)cc1OC | 88* | 0.1 | -5.5 | -2 | 0 | 98*
Cc1cc(C(=O)NCc2cccnc2)n(-c2ccccc2)n1 | 20 | 0.8 | -0.36 | . | 0.4 | 60*
CN(C)S(=O)(=O)c1cccc(C(=O)OCC(=O)c2ccc3c(c2)NC(=O)CO3)c1 | 3 | 1 | 0.51 | -0.82 | 0.9 | 7
c1nc(NCCN2CCOCC2)c2sc3nc(N4CCOCC4)c4c(c3c2n1)CCC4 | 16 | 0.8 | . | 2.5 | 0.9 | 8
COc1ccc(-c2ccc(-c3noc(-c4cccs4)n3)c(OC)n2)cc1 | 60* | 0.4 | 0.36 | -0.3 | 0.9 | 13
Cc1ccc(NC(=O)CNC(=O)c2cccs2)cc1S(=O)(=O)Nc1ccc(Cl)cc1 | . | . | . | -2.3 | . | .
Cn1c(-c2cccc(Br)c2)cnc1NCc1cccnc1 | 64* | 0.4 | 0.36 | 2.1 | 0.2 | 77*
O=Cc1c[nH]c2ccc(S(=O)(=O)N3CCOCC3)cc12 | . | . | . | -0.67 | . | .
COCCn1cnnc1SCC(=O)c1ccc(S(=O)(=O)N2CCCC2)cc1 | 49 | 0.5 | -0.011 | -0.88 | 0.4 | 57*
CCOC(=O)CCn1nc(-c2ccccc2)cc1N | 10 | 0.9 | 1.7 | 0.11 | 0.3 | 66*
O=C(NC1CC2CCCC(C1)N2C(=O)NC1CCCCC1)c1ccccc1 (stereo unspecified) | 0 | 1 | 0.19 | -0.67 | 1 | 2
CCn1nnnc1SCC(=O)Nc1nc(C)c(C)s1 | . | . | 0.42 | -0.07 | . | .
CN1CCN(c2cc(-c3ccccc3)nc3cc(-c4ccc(F)cc4)nn23)CC1 | 37 | 0.6 | 0.77 | -0.46 | 0.7 | 34
COCCCNC(=O)c1ccc(CS(=O)(=O)c2ccc(OC)cc2)o1 | 4 | 1 | 0.57 | . | 1.1 | -11
COc1ccc(CNC(=O)C2CCCN(S(=O)(=O)c3c(C)n[nH]c3C)C2)cc1 (stereo unspecified) | -11 | 1.1 | -0.049 | -1 | 1.1 | -6
